Results on 15 molecules are retold here after PubChem BioAssay AID687001 (Broad Institute, 2013).

Measured potencies and affinities stand elsewhere. Active and inactive are the calls of the source.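 The calls were made as follows: active = signal-lowering compounds whose fitted half-maximal concentration is at or below twice the top tested dose in every run; inconclusive = runs disagree, flat 30 to 70% inhibition, or poor curve fit; inactive = the rest.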

Chain of Protein S100-A4 (Homo sapiens) (P26447 whole entry, looked up): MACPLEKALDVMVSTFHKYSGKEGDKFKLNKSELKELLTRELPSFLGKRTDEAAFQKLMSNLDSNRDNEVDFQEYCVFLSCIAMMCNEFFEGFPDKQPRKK

This experiment addresses Protein S100-A4 (Homo sapiens) (UniProt P26447). The experiment in a line: S100A4-myosin IIA binding inhibitor potency, dose response, biochemical, fluorescence polarization, cherry-picked hits (AID 687001). As to conditions: FP, S100A4/TAMRA-myosin IIA peptide binding; series mostly up to 11 µM.
Regarding `Cc1ccccc1NC(=O)C1CCN(S(=O)(=O)c2ccc3c(c2)NC(=O)C(C)S3)CC1` (stereo not given), the outcome was inactive.

For `CCCCCC(=O)Nc1ncc2c(n1)CC(c1cccs1)CC2=O` (stereo not given), the molecule was classed as inactive.

In the case of `O=C(CC(F)(F)F)N1C[C@@H]2[C@H](c3ccccc31)[C@@H](CO)N2CC1CCOCC1`, the call was inactive.

Regarding `C[C@H]1CN([C@@H](C)CO)C(=O)CCCn2nncc2CO[C@H]1CN(C)S(=O)(=O)c1ccc2c(c1)OCCCO2`, the outcome was inactive.

As for `CC(=O)N1CCCCN2[C@@H](CO)[C@H](c3ccc(-c4cccc(C(=O)N(C)C)c4)cc3)[C@@H]2C1`, the molecule was called inactive.

On to `Cc1ccccc1CN1CCC(n2nccc2NC(=O)CCOc2ccccc2)CC1`, for which the molecule was called inactive.

For `Cc1sc2nc(SCC(=O)N3CCOCC3)[nH]c(=O)c2c1-c1ccccc1`, the call was inactive.

Consider `Cc1ccc(CCNC(=O)c2cc(-c3ccncc3)nc3ccc(S(=O)(=O)N4CCOCC4)cc23)cc1`, for which the molecule was classed as inactive.

Consider `N#C[C@@H]1[C@H](c2ccccc2C2=CCCCC2)[C@H](CO)N1C(=O)NC1CCCC1`, for which the call was inactive.

In the case of `O=C(C[C@@H]1C=C[C@@H](NS(=O)(=O)c2cccc(F)c2)[C@@H](CO)O1)NCc1ccc2c(c1)OCO2`, the molecule was classed as inactive.

As to `CCOc1cc(CNCc2ccccc2)ccc1OCc1ccc(Cl)cc1`, the outcome was inactive.

For `COc1ccccc1N1CC(C(=O)Nc2ccc(C)c(S(=O)(=O)N3CCOCC3)c2)CC1=O` (stereo not given), the molecule was classed as inactive.

Take `Cc1ccc(CNC(=O)c2[nH]c(C(F)(F)F)nc2-c2ccccc2)cc1`: the molecule was classed as inactive.

Regarding `COc1ccc(CNC(=O)c2cc(S(=O)(=O)N3CCCCC3)ccc2Cl)cc1OC`, the outcome was inactive.

`CC(C)CC1C(=O)N(Cc2cn(CC3CCCCC3)nn2)CCS(=O)(=O)N1Cc1ccc(-c2ccc(Cl)cc2)cc1` (stereo not given): the result was inactive.
